Records with an inconclusive call do not appear. Activity calls are given as the source filed them. Calls come from the whole dose curve; as a rule, active = well fitted inhibition curve with a large enough effect; inconclusive = small, poorly fitted or top-dose-only effect; inactive = flat fitted curve, though single readings scatter.
Tested on: TAB109
Experiment: qHTS profiling for inhibitors of Plasmodium falciparum proliferation (AID 504749); note: nearly all actives have a fitted effect of over 60% in size
Details: P. falciparum in erythrocytes, SYBR Green DNA, 72 h; series mostly up to 28.7 µM
Procedure, shortened: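 SYBR Green fluorescence of parasite DNA, read after lysis and overnight dark incubation, measured growth over 72 h in erythrocyte culture at 0.3% parasitemia and 2.5% hematocrit. Data normalised to DMSO and 0.29 uM artemisinin, with plate-drift correction.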
Potency is the fitted concentration of half-maximal effect.

Potency, active:
CCCCC(=O)OCC(=O)[C@]1(O)Cc2c(O)c3c(c(O)c2[C@H](OC2CC(NC(=O)C(F)(F)F)C(O)C(C)O2)C1)C(=O)c1c(OC)cccc1C3=O (stereo not given in full) 2000 nM
C[C@H]1[C@@H](OC(=O)CCC(=O)O)OC2OC3(C)CC[C@H]4[C@H](C)CC[C@@H]1[C@@]24OO3 (stereo not given in full) 2.5 nM
COc1cc2c(cc1O)CCN[C@@]21CS[C@H]2c3c(OC(C)=O)c(C)c4c(c3C(COC1=O)N1C2C2c3c(cc(C)c(OC)c3O)CC([C@@H]1O)N2C)OCO4 (stereo not given in full) 0.9 nM
C[n+]1c2cc(N)ccc2cc2ccc(N)cc21 447 nM
CC[C@@]1(O)C[C@H](O[C@H]2C[C@@H](N(C)C)[C@@H](O[C@H]3C[C@@H](O)[C@@H](O[C@H]4CCC(=O)[C@@H](C)O4)[C@@H](C)O3)[C@@H](C)O2)c2c(cc3c(c2O)C(=O)c2c(O)cccc2C3=O)[C@H]1C(=O)OC 224 nM
CCC(C(=O)O)C1OC(C(C)C(O)C(C)C(=O)C(CC)C2OC3(C=CC(O)C4(CCC(C)(C5CCC(O)(CC)C(C)O5)O4)O3)C(C)CC2C)C(C)CC1C (stereo not given) 112 nM
COC1CC2CCC(C)[C@](O)(O2)C(=O)C(=O)N2CCCCC2C(=O)OC(C(C)CC2CCC(O)C(OC)C2)CC(=O)C(C)/C=C(/C)C(O)C(OC)C(=O)C(C)CC(C)C=CC=C/C=C\1C (stereo not given in full) 2240 nM

Potency, inactive:
C[C@H]1OC(OC2C(O)[C@@H](O)C(OC3C(O)[C@@H](O)C(O)O[C@@H]3CO)O[C@@H]2CO)[C@H](O)C(O)C1N[C@H]1C=C(CO)[C@@H](O)[C@H](O)C1O (stereo not given in full)
CCN(CC)CC(=O)Nc1c(C)cc(C)cc1C
NC(=O)c1ncn(C2OC(CO)C(O)C2O)c1N (stereo not given)
CC1(Cn2ccnn2)[C@H](C(=O)O)N2C(=O)C[C@H]2S1(=O)=O (stereo not given in full)
CN(C)CC/C=C1\c2ccccc2COc2ccc(CC(=O)O)cc21
CCCC(=O)O[C@]1(C(=O)COC(C)=O)CC[C@H]2C3C[C@H](F)C4=CC(=O)C=CC4(C)[C@@]3(F)[C@@H](O)CC21C (stereo not given in full)
OCCN1CC(O)C(O)C(O)C1CO (stereo not given)
CC(CCC(=O)O)C1CCC2C3C(=O)C[C@@H]4CC(=O)CC[C@@]4(C)C3CC(=O)[C@]12C (stereo not given in full)
O=[N+]([O-])O[C@H]1CO[C@H]2[C@@H]1OC[C@H]2O
COc1cccc(OC)c1C(=O)NC1C(=O)N2C1SC(C)(C)C2C(=O)O (stereo not given)
NC[C@@H]1O[C@H](OC2[C@@H](CO)O[C@@H](OC3[C@H](O)[C@H](N)C[C@H](N)[C@H]3OC3O[C@H](CO)[C@@H](O)[C@H](O)[C@@H]3N)[C@H]2O)C(N)[C@H](O)[C@@H]1O (stereo not given in full)
Cc1ccc(S(=O)(=O)NC(=O)NC(C)Cc2ccccc2)cc1 (stereo not given)
OCCOC[C@H]1O[C@H](OCCO)[C@H](OCCO)[C@@H](OCCO)[C@@H]1OCCO (tested in a mixture with another compound)
C[S+](C)CC[C@H](N)C(=O)O
CC[C@@H]1/C=C(\C)C[C@H](C)C[C@H](OC)[C@H]2O[C@@](O)(C(=O)C(=O)N3CCCC[C@H]3C(=O)O[C@H](/C(C)=C/[C@@H]3CC[C@H](Cl)[C@H](OC)C3)[C@H](C)[C@@H](O)CC1=O)[C@H](C)C[C@@H]2OC
NC(=O)C1CC2(NC(=O)NC2=O)c2cc(F)ccc2O1 (stereo not given)
CN1[C@@H]2CC[C@@H]1CC(OC(=O)[C@H](CO)c1ccccc1)C2 (stereo not given in full)
CCCCCCCCCCCC(=O)OCC(O)C1OCC(O)C1O (stereo not given)
C/C1=C2/[N-]C(C(CC(N)=O)[C@@]2(C)CCC(=O)NCC(C)OP(=O)([O-])O[C@H]2[C@@H](O)[C@@H](n3cnc4cc(C)c(C)cc43)O[C@@H]2CO)[C@]2(C)N=C(/C(C)=C3N=C(/C=C4N=C1C(CCC(N)=O)C\4(C)C)[C@@H](CCC(N)=O)[C@]\3(C)CC(N)=O)[C@@H](CCC(N)=O)[C@]2(C)CC(N)=O.CC(=O)O.[Co] (stereo not given in full)
CC1(C)OC[C@@H]2O[C@@]3(C(=O)O)OC(C)(C)O[C@@H]3[C@@H]2O1
Cc1ccccc1N1C(=O)c2cc(N)ccc2N/C1=C\F
O=C1C(I)=CC(=C(c2cc(I)c(O)c(I)c2)c2ccccc2C(=O)O)C=C1I
NC(=O)NC(CCC(=O)O)C(=O)O (stereo not given)
